Assay outcomes: PubChem, Broad Institute
miR122 inh = miR-122 suppressors via Renilla sensor increase, primary screen, cell-based, Huh7 psiCHECK-miR122, Renilla luciferase, single point; 48 h; activation, % at 12.5 µM; actives 0.14% (n = 340,000);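 active = mean activation of 30% or more, with every replicate also reaching 30%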;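 note: 0% = median of neutral control wells and 100% = median of positive control wells; higher luciferase signal means stronger suppression of miR-122 activity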
Starred values were filed as active, the others as inactive. Shown is part of a subset that was picked to be rich in hits.

Results for COc1ccc(-c2nc(SCc3ccccc3)n(S(C)(=O)=O)n2)cc1 ?
miR122 inh: -91

What do the screens show for `C[C@H]1CN([C@@H](C)CO)C(=O)c2cc(C#Cc3ccccn3)cnc2O[C@H]1CN(C)Cc1cncnc1`?
miR122 inh: 0

How did C[C@@H]1CN([C@@H](C)CO)C(=O)c2cc(-c3cccnc3)cnc2O[C@H]1CN(C)S(C)(=O)=O do in these assays?
miR122 inh: -5

What do the screens show for `CN(C)C(=O)c1ccc(-c2ccc([C@H]3[C@@H](CO)N4CCCCN(C(=O)C5CCCC5)C[C@@H]34)cc2)cc1`?
miR122 inh: 30*

Results for C/C=C\C(=O)Nc1cccc(C2=NOC3(C2)C[C@@H](C(N)=O)N(C(=O)CCCCC)C3)c1 (stereo not given in full) ?
miR122 inh: -94

How did C[C@H](NC(=O)C[C@H]1CC[C@@H]2[C@@H](COc3ccc(NS(=O)(=O)c4ccc(Cl)cc4)cc3C(=O)N2C)O1)c1ccccc1 do in these assays?
miR122 inh: 45*

What do the screens show for `C[C@@H]1CN([C@H](C)CO)C(=O)c2cc(/C=C/c3ccccc3)cnc2O[C@@H]1CN(C)C(=O)c1ccncc1`?
miR122 inh: 6

How did COc1ccc(C#Cc2ccc3c(c2)O[C@@H](CN(C)C(=O)CN2CCOCC2)[C@@H](C)CN([C@H](C)CO)S3(=O)=O)cc1 do in these assays?
miR122 inh: 36*

What do the screens show for `Cc1ccccc1NC(=O)Nc1ccc2c(c1)C(=O)N(C)[C@@H]1CC[C@H](CC(=O)NCC3CC3)O[C@@H]1CO2`?
miR122 inh: 47*

How did C[C@@H]1CN([C@@H](C)CO)C(=O)c2cc(-c3cccnc3)cnc2O[C@@H]1CN(C)C(=O)Nc1ccc(F)cc1 do in these assays?
miR122 inh: 5

How did C[C@H](CO)N1C[C@H](C)[C@@H](CN(C)C(=O)Nc2ccc(F)cc2)Oc2cc(-c3ccncc3)ccc2S1(=O)=O do in these assays?
miR122 inh: -7

Results for C[C@H]1CN([C@@H](C)CO)S(=O)(=O)c2ccc(-c3ccc(C(=O)N(C)C)cc3)cc2O[C@H]1CN(C)C ?
miR122 inh: 5

Results for CCCN(C)C[C@H]1Oc2cc(-c3ccc(OC)cc3)ccc2S(=O)(=O)N([C@@H](C)CO)C[C@H]1C ?
miR122 inh: -34

What do the screens show for `Cc1ccc(S(=O)(=O)N(C)C[C@@H]2Oc3cc(-c4cccc(F)c4)ccc3S(=O)(=O)N([C@H](C)CO)C[C@@H]2C)cc1`?
miR122 inh: 3

How did CCOc1ccc(NS(=O)(=O)c2cc(NC(=O)C3CC3)ccc2C)cc1Br do in these assays?
miR122 inh: -140

What do the screens show for `C[C@H](CO)N1C[C@H](C)[C@@H](CN(C)Cc2ccc(C(F)(F)F)cc2)Oc2ccc(N(C)C)cc2C1=O`?
miR122 inh: -98

Results for C[C@@H]1CN([C@H](C)CO)S(=O)(=O)c2ccc(C#Cc3ccccc3F)cc2O[C@H]1CN(C)C(=O)Cc1ccccc1 ?
miR122 inh: 1

What do the screens show for `C[C@@H]1CN([C@@H](C)CO)C(=O)c2cc(/C=C/c3ccccc3)cnc2O[C@H]1CN(C)S(=O)(=O)c1ccc(F)cc1`?
miR122 inh: 3

How did COc1ccc(NC(=O)c2cc(C)nc3ccccc23)cc1S(=O)(=O)Nc1ccccc1Cl do in these assays?
miR122 inh: -107

Results for COCC#Cc1cnc2c(c1)C(=O)N([C@H](C)CO)C[C@@H](C)[C@@H](CN(C)C(=O)Nc1c(C)noc1C)O2 ?
miR122 inh: 0

How did CCCCC(=O)NC(c1ccccc1OC)c1ccc2cccnc2c1O (stereo not given) do in these assays?
miR122 inh: 46*

How did CCCC(O)C#Cc1cnc2c(c1)C(=O)N([C@H](C)CO)C[C@H](C)[C@H](CN(C)Cc1cccc(C(F)(F)F)c1)O2 (stereo not given in full) do in these assays?
miR122 inh: -2

What do the screens show for `CC(C)CC#Cc1cnc2c(c1)C(=O)N([C@H](C)CO)C[C@H](C)[C@@H](CN(C)CC1CCOCC1)O2`?
miR122 inh: 1

Results for Cc1ccc(S(=O)(=O)NC23CC4CC(CC(C4)C2)C3)cc1 ?
miR122 inh: -106

How did COc1cccc(-c2cnc3c(c2)C(=O)N([C@H](C)CO)C[C@H](C)[C@H](CN(C)CC2CCOCC2)O3)c1 do in these assays?
miR122 inh: -3

What do the screens show for `CC(C)C(=O)Nc1ccc2c(c1)C(=O)N(C)[C@H]1CC[C@H](CC(=O)NCCc3ccccc3)O[C@H]1CO2`?
miR122 inh: 53*

How did C[C@H]1CN([C@@H](C)CO)C(=O)c2cc(/C=C/c3ccccc3)cnc2O[C@H]1CN(C)S(=O)(=O)c1ccc(F)cc1 do in these assays?
miR122 inh: 17

Results for C[C@H](O)C#Cc1ccc2c(c1)O[C@@H](CN(C)C(=O)Cc1ccccn1)[C@H](C)CN([C@H](C)CO)S2(=O)=O ?
miR122 inh: 1

How did C[C@@H]1CN([C@H](C)CO)S(=O)(=O)c2ccc(C#Cc3ccccn3)cc2O[C@@H]1CN(C)Cc1ccc(F)cc1 do in these assays?
miR122 inh: -7

Results for C/C=C/c1ccc2c(c1)O[C@@H](CN(C)C(=O)c1cccnc1)[C@H](C)CN([C@@H](C)CO)S2(=O)=O ?
miR122 inh: -7

What do the screens show for `Cc1ccc(S(=O)(=O)N(C)C[C@@H]2Oc3ccc(NC(=O)Nc4ccc(C(F)(F)F)cc4)cc3CC(=O)N([C@@H](C)CO)C[C@@H]2C)cc1`?
miR122 inh: -95

Results for O=C(O)CNC(=O)C1(N2C(=O)c3ccccc3C2=O)CCCC1 ?
miR122 inh: -100

How did CCCCN(CCCC)C(=O)CN(C)S(=O)(=O)c1ccc2c(c1)n(C)c(=O)c(=O)n2C do in these assays?
miR122 inh: 50*

Results for CCCNC(=O)C[C@@H]1CC[C@@H]2[C@H](COc3ccc(NC(=O)Nc4c(C)noc4C)cc3C(=O)N2C)O1 ?
miR122 inh: -258

How did Cc1ccccc1NC1=C/C(=N\S(=O)(=O)c2cccs2)c2ccccc2C1=O do in these assays?
miR122 inh: 60*

How did C[C@H]1CN([C@@H](C)CO)C(=O)c2cc(-c3cncnc3)cnc2O[C@H]1CN(C)Cc1cncnc1 do in these assays?
miR122 inh: 6

How did COc1ccc(NS(=O)(=O)c2cc(NC(=O)c3sccc3C)ccc2N2CCOCC2)cc1 do in these assays?
miR122 inh: -188

Results for COc1ccccc1NS(=O)(=O)c1cccc(NC(=O)c2[nH]c(C)c(C(C)=O)c2C)c1 ?
miR122 inh: -119

Results for COc1cccc(C#Cc2ccc3c(c2)O[C@H](CN(C)C(=O)CN2CCOCC2)[C@H](C)CN([C@H](C)CO)S3(=O)=O)c1 ?
miR122 inh: 4

How did CN1C(=O)c2cc(NC(=O)c3ccc(C(F)(F)F)cc3)ccc2OC[C@H]2O[C@H](CC(=O)NC3Cc4ccccc4C3)CC[C@@H]21 do in these assays?
miR122 inh: 63*

How did CCCC(=O)Nc1ccc2c(c1)C(=O)N(C)C[C@H](OC)[C@H](C)CN[C@H](C)CO2 do in these assays?
miR122 inh: 0

How did COC(=O)c1ccccc1NC(=O)Cn1c(-c2nonc2N)nc2ccccc21 do in these assays?
miR122 inh: -104

Results for C[C@H]1CN([C@@H](C)CO)C(=O)c2cc(C#Cc3cccc(F)c3)cnc2O[C@H]1CN(C)CC1CCOCC1 ?
miR122 inh: -2

What do the screens show for `C/C=C/c1ccc2c(c1)O[C@@H](CN(C)C(=O)CC1CC1)[C@@H](C)CN([C@@H](C)CO)S2(=O)=O`?
miR122 inh: 1

Results for CCCNC(=O)N(C)C[C@H]1Oc2ncc(C#C[C@@H](C)O)cc2C(=O)N([C@H](C)CO)C[C@@H]1C ?
miR122 inh: -1
